Inconclusive results are not listed. Where a call stands in place of a potency, no number is given. Calls of active or inactive are those of the source. Calls follow the shape of the dose curve; as a rule, active = well fitted inhibition curve with a large enough effect in the repeat runs; inconclusive = weak or mixed curves; inactive = no such curve, though single readings can be large or run the other way.
Potency is read from the fitted curve at half-maximal effect.

Chain of Cytochrome P450 2D6 (Homo sapiens) (P10635 whole entry, looked up): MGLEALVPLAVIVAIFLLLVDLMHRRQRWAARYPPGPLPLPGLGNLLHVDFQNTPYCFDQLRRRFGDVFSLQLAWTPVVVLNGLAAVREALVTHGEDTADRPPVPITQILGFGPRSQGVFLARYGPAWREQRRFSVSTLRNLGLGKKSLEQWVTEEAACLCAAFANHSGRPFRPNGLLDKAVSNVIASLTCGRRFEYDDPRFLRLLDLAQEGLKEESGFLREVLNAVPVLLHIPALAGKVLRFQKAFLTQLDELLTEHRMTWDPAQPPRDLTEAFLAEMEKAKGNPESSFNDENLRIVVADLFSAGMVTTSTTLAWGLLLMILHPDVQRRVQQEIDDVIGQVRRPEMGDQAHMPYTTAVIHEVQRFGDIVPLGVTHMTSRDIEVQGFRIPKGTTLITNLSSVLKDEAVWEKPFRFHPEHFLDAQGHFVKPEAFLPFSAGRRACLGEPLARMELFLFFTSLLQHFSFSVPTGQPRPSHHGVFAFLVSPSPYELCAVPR

The test addresses Cytochrome P450 2D6 (Homo sapiens) (UniProt P10635). The test is described as follows: Cytochrome P450 Family 2 Subfamily D Member 6 (CYP2D6) small molecule antagonists: luciferase reporter qHTS assay (AID 1671196). Also: nearly all actives have a fitted effect of over 50% in size. To be noted: P450-Glo CYP2D6 enzyme assay, luciferin luminescence, 1 h; series mostly up to 115 µM. From the text: U.S. Tox21 Program National Center for Advancing Translational Sciences [NCATS] U.S. Environmental Protection Agency [EPA] National Institutes of Environmental Health Sciences [NIEHS] National Toxicology Program [NTP] U.S. Food and Drug Administration [FDA] Tox21 Assay Overview: Cytochrome P450 (CYP) enzymes are membrane-bound hemeproteins that play a key role in metabolism of drugs and xenobiotics. Evaluation of the effect of chemicals on CYP isozymes is useful to minimize the adverse drug reactions and toxicities in drug development process. Tox21 chemicals were tested for their effect on CYP enzyme activities by using P450-Glo (TM) screening systems (Promega Corporation, Madison, WI). These systems provide a luminescent method containing proluciferin substrates and are converted to luciferin products by CYP isozymes. The luciferin products formed are detected with a luciferin detection reagent, and the amount of light produced is proportional to CYP activity. P450-Glo (TM) CYP2D6 screening system (Catalog. No. V9890) was used to detect the compounds that interfere in CYP2D6 activity.
Tox21 Assay Protocol Summary: Two ul of enzyme-substrate mix was dispensed into medium binding white/solid 1536-well plates (Greiner Bio-One North America Inc., Monroe, NC) using a BioRaptr Flying Reagent Dispenser (FRD, Beckman Coulter, Brea, CA). […] The assay plates were incubated at room temperature for 10 min. Then 2 ul of NADPH regeneration solution was added to each well of the assay plates using an FRD and incubated at room temperature for 1 h. The reaction was stopped by adding 4 ul of detection reagent using an FRD and after 20 min incubation at room temperature the luminescence signal was measured using a ViewLux plate reader (Perkin Elmer, Shelton, CT). Data were expressed as relative luminescence units.
For orientation: Reporter assays use an easily measured gene product as a stand-in for the process of interest.
Consider `CC(=O)c1cc(C(C)(C)C)cc2c1CCC2(C)C`, for which the Potency entry was “inactive”.
For the molecule `O=C(CCl)C(Cl)Cl`, the Potency is 40.3 µM (active).
In the case of `O=CC(Br)(Br)Br`, the Potency entry is “inactive”.
Next, `N#C/C=C/c1ccccc1`: “inactive”; `Cn1cc(C2=C(c3cn(C4CCN(Cc5ccccn5)CC4)c4ccccc34)C(=O)NC2=O)c2ccccc21`: “inactive”; `COP(=O)(CCC(=O)NCO)OC`: “inactive”.
For the molecule `Cl/C=C\CCl`, the Potency entry was “inactive”.
To `Cc1ccc(OP(=O)(Oc2ccccc2)Oc2ccccc2)cc1` belongs “inactive”.
On to `CC(C)[C@H](C(=O)OC(C#N)c1cccc(Oc2ccccc2)c1)c1ccc(OC(F)F)cc1` (stereo not given in full), for which the Potency was 5.03 µM (active).
Next, `C[C@@H]1O[C@@H](O[C@H]2C[C@@H](O)[C@]3(CO)[C@H]4[C@H](O)C[C@]5(C)[C@@H](C6=CC(=O)OC6)CC[C@]5(O)[C@@H]4CC[C@]3(O)C2)[C@H](O)[C@H](O)[C@H]1O`: “inactive”; `O=C(NC(=O)c1c(F)cccc1F)Nc1cc(Cl)c(OC(F)(F)C(F)F)c(Cl)c1`: “inactive”; `CCOC(=O)CC(=O)CCl`: “inactive”.
To `CC(C)[C@H](C(=O)O[C@H](C#N)c1cccc(Oc2ccccc2)c1)c1ccc(Cl)cc1` belongs “inactive”.
Next, `N#CC(Cl)Cl`: 61.6 µM (active); `O=[N+]([O-])c1cc(C(F)(F)F)c(Cl)c([N+](=O)[O-])c1Cl`: “inactive”.
On to `CC1(C)CC/C(=C/c2ccc(Cl)cc2)C1(O)Cn1cncn1` (stereo not given), for which the Potency is 12.6 µM (active).
To `CCCCCCCCCCCCBr` belongs “inactive”.
Next, `BrCC(Br)c1ccccc1` (stereo not given): 12.6 µM (active); `CCOCn1c(-c2ccc(Cl)cc2)c(C#N)c(Br)c1C(F)(F)F`: 35.6 µM (active).
`CCCN(CCC)CCc1c[nH]c2ccccc12`: the Potency is 0.351 µM (active).
For `Clc1ccc(Oc2ccccc2)cc1`, the Potency result is “inactive”.
To `C[As+](C)(C)CC(=O)[O-]` belongs “inactive”; to `CCc1ccccc1C`, “inactive”.
For `O=C(O)c1cc[c]([Hg][Cl])cc1`, the Potency was 12.6 µM (active).
With `ClC1=C(Cl)[C@]2(Cl)[C@@H]3[C@@H](Cl)[C@@H](Cl)C[C@@H]3[C@@]1(Cl)C2(Cl)Cl`, the Potency result was “inactive”.
As to `Clc1ccc(-c2ccc(Cl)c(Cl)c2Cl)c(Cl)c1Cl`, the Potency result was “inactive”.
Next, `CC(=O)/C=C/c1ccc2c(c1)OCO2`: 25.3 µM (active).
Next, `CCc1nn(C)c(C(=O)NCc2ccc(C(C)(C)C)cc2)c1Cl`: 63.3 µM (active); `ClC(Cl)=C(Cl)Cl`: “inactive”.
To `[CH3][Hg][Cl]` belongs “inactive”; to `O=C1C=CC(=O)c2ccccc21`, 15.9 µM (active); to `FC(F)(F)c1cccc(C2=CCN(CCc3ccc4ccccc4c3)CC2)c1`, 0.195 µM (active).
In the case of `CCOC(=O)C1(c2ccccc2)CCN(CCC(C#N)(c2ccccc2)c2ccccc2)CC1`, the Potency is 4.9 µM (active).
Next, `NC(=O)CCl`: “inactive”.
Take `CN(CCCC(=O)c1cccnc1)N=O`: the Potency result was “inactive”.
Next, `COc1cccc(C(=O)CCN[C@@H](C)[C@H](O)c2ccccc2)c1`: 1.38 µM (active); `O=C(O)COc1nc(Cl)c(Cl)cc1Cl`: 6.48 µM (active).
Consider `N#Cc1ccccc1N`, for which the Potency was 25.2 µM (active).
Next, `Cc1cc(C)cc(OP(=O)(Oc2cc(C)cc(C)c2)Oc2cc(C)cc(C)c2)c1`: “inactive”; `C=COCCCl`: “inactive”.

Values taken from PubChem BioAssay (Tox21).
